“And” between values parts separate entries of the source, which are not always exact repeats. Equal values may be shown once. Inconclusive results are not listed. The source made the active and inactive calls. Unless noted, calls come from the whole dose curve.
What was measured:
[1] = qHTS for Inhibitors of the Functional Ribonucleoprotein Complex (vRNP) of Lassa (LASV) Arenavirus: LASV Primary Screen - GLuc reporter signal (AID 1347082; calls by dose curve; tested in HEK293 reporter line; note: % is set by controls: 0 for no effect and ±100 for the full control effect; nearly all actives have a fitted effect of over 60% in size)
[2] = qHTS for Inhibitors of the Functional Ribonucleoprotein Complex (vRNP) of Lassa (LASV) Arenavirus: Viability assay - alamar blue signal for LASV Primary Screen (AID 1347083; calls by dose curve; tested in HEK293 reporter line; note: % is set by controls: 0 for no effect and ±100 for the full control effect; nearly all actives have a fitted effect of over 80% in size)
[3] = qHTS for Inhibitors of the Functional Ribonucleoprotein Complex (vRNP) of Lymphocytic Choriomeningitis Arenaviruses (LCMV): Viability assay - alamar blue signal for LCMV Primary Screen (AID 1347085; calls by dose curve; tested in HEK293 reporter line; note: % is set by controls: 0 for no effect and ±100 for the full control effect; nearly all actives have a fitted effect of over 80% in size)
[4] = target: Nucleoprotein (Lymphocytic choriomeningitis virus (strain Armstrong)) (UniProt P09992); assay: qHTS for Inhibitors of the Functional Ribonucleoprotein Complex (vRNP) of Lymphocytic Choriomeningitis Arenaviruses (LCMV): LCMV Primary Screen - GLuc reporter signal (AID 1347086); note: % is set by controls: 0 for no effect and ±100 for the full control effect; nearly all actives have a fitted effect of over 70% in size
Chain of Nucleoprotein (Lymphocytic choriomeningitis virus (strain Armstrong)) (P09992 whole entry, looked up): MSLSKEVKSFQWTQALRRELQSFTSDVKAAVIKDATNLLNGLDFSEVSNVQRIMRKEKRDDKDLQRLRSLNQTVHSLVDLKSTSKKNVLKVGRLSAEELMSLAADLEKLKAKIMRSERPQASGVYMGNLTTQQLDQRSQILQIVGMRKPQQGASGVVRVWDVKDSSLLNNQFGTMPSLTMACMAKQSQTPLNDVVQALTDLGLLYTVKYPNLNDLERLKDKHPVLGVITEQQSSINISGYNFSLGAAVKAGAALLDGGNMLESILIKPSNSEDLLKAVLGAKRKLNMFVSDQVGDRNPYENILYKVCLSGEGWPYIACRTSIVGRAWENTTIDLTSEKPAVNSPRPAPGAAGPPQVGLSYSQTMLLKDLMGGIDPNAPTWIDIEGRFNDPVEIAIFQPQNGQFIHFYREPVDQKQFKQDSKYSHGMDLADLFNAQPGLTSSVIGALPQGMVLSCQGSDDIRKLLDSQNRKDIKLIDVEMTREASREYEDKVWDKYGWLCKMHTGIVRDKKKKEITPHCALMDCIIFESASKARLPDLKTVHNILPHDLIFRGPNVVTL

[5] = qHTS for inhibitors of Rabies Virus screened against the NCATS CANVASS Library (AID 1347402); note: 0% is about no effect
[6] = Primary qHTS for inhibitors of SARS-S pseudo-typed particle cell entry (AID 1479145); note: nearly all actives have a fitted effect of over 45% in size; for activity change, negative = inhibition: % is set by controls: 0 for no effect and ±100 for the full control effect
[7] = Primary qHTS for Huh7 cytotoxicity: counterscreen for inhibitors of MERS-S pseudotyped particle cell entry (AID 1479147); details: outcome: dose series up to 57.1 µM unless noted
[8] = Primary qHTS for inhibitors of MERS-S pseudo-typed particle cell entry (AID 1479149); note: nearly all actives have a fitted effect of over 60% in size; note: potency is the fitted concentration of half-maximal effect
[9] = Primary qHTS for Vero E6 cytotoxicity: counterscreen for inhibitors of SARS-S pseudo-typed particle cell entry (AID 1479150); details: outcome: dose series up to 57.1 µM unless noted; for activity change, negative = cytotoxicity: % is set by controls: 0 for no effect and ±100 for the full control effect
[10] = Confirmatory qHTS to identify inhibitors of SARS-CoV-2 cell entry (AID 1645844); note: potency is the fitted concentration of half-maximal effect; nearly all actives have a fitted effect of over 45% in size
How it was run: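 HEK293-ACE2, overnight seeding; cpd 1 h, 37C/5% CO2; + SARS-CoV-2-S MLV PP (Wuhan-Hu-1, ΔC19); 48 h; Bright-Glo luminescence. Data normalised to S PP and bald PP wells.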

[11] = Cytotoxicity counterscreen for inhibitors of SARS-CoV-2 cell entry (AID 1645845); note: nearly all actives have a fitted effect of over 50% in size; for activity change, negative = cytotoxicity: % is set by controls: 0 for no effect and ±100 for the full control effect
How it was run: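 Counterscreen run in the same HEK293-ACE2 line as the pseudotyped-particle entry assay, without particles. Viability after 48 h at 37 C was read as ATP luminescence, scaled between cell-containing and cell-free wells.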

[12] = Primary qHTS to identify inhibitors of SARS-CoV-2 cell entry (AID 1645846); details: activity change, negative = inhibition: at 57.1 µM (top of the series) unless noted; note: nearly all actives have a fitted effect of over 45% in size
How it was run: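 HEK293-ACE2 (Expi293F, stable hACE2), 1500 cells/well, o/n 37C; cpd 23 nL pin, 1 h; MLV-PP w/ SARS-CoV-2-S (Wuhan-Hu-1, Δ19 C-term); 48 h 37C; Bright-Glo luminescence; normalized vs S-PP and bald PP.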

[13] = VSVG counterscreen qHTS to identify inhibitors of SARS-CoV-2 cell entry (AID 1645847); note: potency is the fitted concentration of half-maximal effect; nearly all actives have a fitted effect of over 65% in size
How it was run: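 Expi293F/hACE2 cells, overnight plating; cpd 1 h, 37C/5% CO2; + VSV-G PP (MLV pseudotyping), 48 h; supernatant removed, Bright-Glo luciferase read. Norm: VSV-G PP and bald PP wells.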

[14] = target: Alpha-galactosidase (Coffea arabica) (UniProt Q42656); assay: Counterscreen for Glucocerebrosidase Inhibitors: qHTS Assay for Coffee Bean alpha-Galactosidase at pH 4.5 (AID 957; active = well fitted curve in the direction sought with a large enough effect; an effect the other way counts as inactive or inconclusive;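 note: plate controls were enzyme alone for no effect and no enzyme for full effect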)
Chain of Alpha-galactosidase (Coffea arabica) (Q42656 whole entry, looked up): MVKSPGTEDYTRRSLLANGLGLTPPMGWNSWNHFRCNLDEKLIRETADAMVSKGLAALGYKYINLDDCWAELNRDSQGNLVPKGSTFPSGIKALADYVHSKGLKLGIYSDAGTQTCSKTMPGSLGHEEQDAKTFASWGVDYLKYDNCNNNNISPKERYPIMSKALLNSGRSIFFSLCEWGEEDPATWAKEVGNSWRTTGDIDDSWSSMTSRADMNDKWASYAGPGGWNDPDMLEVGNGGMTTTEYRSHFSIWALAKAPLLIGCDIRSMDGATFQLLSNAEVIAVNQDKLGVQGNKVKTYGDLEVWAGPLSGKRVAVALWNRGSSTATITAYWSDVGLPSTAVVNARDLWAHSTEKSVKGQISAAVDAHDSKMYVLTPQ
How it was run: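 Fluorogenic read-out: 4-methylumbelliferone at Ex 365/Em 440 nm after NaOH/glycine stop (pH 10). Enzyme 2 nM, 4-MU-alpha-galactoside 80 uM, citrate buffer pH 4.5, 20 min RT; normalized to no-enzyme and enzyme controls.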

[15] = target: Alpha-galactosidase (Coffea arabica) (UniProt Q42656); assay: Counterscreen for Glucocerebrosidase Inhibitors: qHTS Assay for Coffee Bean alpha-Galactosidase at pH 5.9 (AID 998; active = well fitted curve in the direction sought with a large enough effect; an effect the other way counts as inactive or inconclusive;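 note: plate controls were uninhibited enzyme for no effect and no-enzyme basal signal for full effect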)
How it was run: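 Enzyme 2 nM + cpd (0.7 nM–77 uM titration) + 4-MU-alpha-Gal 80 uM, pH 5.9 citrate/Tween-20, RT 20 min, NaOH/glycine stop pH 10, fluor 365/440. Normalized to no-enzyme and full-activity controls; Hill-fit AC50.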

[16] = Inducers of the Endoplasmic Reticulum Stress Response (ERSR) in human glioma: Validation (AID 504836; active = well fitted curve in the direction sought with a large enough effect; an effect the other way counts as inactive or inconclusive; note: 0% is about no effect)
How it was run: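 Stably transfected U87-MG glioma cells carrying a GRP78-based luciferase sensor; 16 h compound incubation. Luminescence end-point read 10 min after Bright-Glo addition at room temperature.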

[17] = target: Bile acid receptor (Homo sapiens) (UniProt Q96RI1); assay: qHTS assay for small molecule agonists of farnesoid X receptor signaling (AID 588527); details: HEK293T FXR-UAS-bla, beta-lactamase ratio, 16 h; activation: stronger effect = higher value;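 note: 0% = vehicle basal and 100% = reference agonist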
Chain of Bile acid receptor (Homo sapiens) (Q96RI1 whole entry, looked up): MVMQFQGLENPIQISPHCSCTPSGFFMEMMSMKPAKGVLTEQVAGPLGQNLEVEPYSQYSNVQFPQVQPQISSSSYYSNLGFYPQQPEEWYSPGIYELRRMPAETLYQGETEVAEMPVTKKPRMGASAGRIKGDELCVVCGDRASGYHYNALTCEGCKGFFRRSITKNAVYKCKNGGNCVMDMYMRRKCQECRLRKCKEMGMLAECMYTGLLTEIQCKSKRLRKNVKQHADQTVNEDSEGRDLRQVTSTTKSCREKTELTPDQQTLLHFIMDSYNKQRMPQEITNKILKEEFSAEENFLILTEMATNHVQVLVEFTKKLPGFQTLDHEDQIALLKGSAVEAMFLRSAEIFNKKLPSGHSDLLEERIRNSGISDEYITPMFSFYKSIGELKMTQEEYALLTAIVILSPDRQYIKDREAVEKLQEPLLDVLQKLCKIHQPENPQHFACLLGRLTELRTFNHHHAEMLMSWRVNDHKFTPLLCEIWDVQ
How it was run: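 FXR-UAS-bla HEK293T cells (10% dialyzed FBS) preincubated 5-7 h at 37 C, then compounds at up to 92 uM for 16 h at 37 C. CCF4 beta-lactamase read-out after 2 h RT. Normalized to chenodeoxycholic acid (100 uM) and DMSO; Hill fit gave EC50 and efficacy.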

[18] = target: Peroxisome proliferator-activated receptor delta (Homo sapiens) (UniProt Q03181); assay: qHTS assay for small molecule agonists of peroxisome proliferator-activated receptor delta signaling (AID 588534);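 note: 0% = DMSO basal wells and 100% = positive control agonist at 10 µM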
Chain of Peroxisome proliferator-activated receptor delta (Homo sapiens) (Q03181 whole entry, looked up): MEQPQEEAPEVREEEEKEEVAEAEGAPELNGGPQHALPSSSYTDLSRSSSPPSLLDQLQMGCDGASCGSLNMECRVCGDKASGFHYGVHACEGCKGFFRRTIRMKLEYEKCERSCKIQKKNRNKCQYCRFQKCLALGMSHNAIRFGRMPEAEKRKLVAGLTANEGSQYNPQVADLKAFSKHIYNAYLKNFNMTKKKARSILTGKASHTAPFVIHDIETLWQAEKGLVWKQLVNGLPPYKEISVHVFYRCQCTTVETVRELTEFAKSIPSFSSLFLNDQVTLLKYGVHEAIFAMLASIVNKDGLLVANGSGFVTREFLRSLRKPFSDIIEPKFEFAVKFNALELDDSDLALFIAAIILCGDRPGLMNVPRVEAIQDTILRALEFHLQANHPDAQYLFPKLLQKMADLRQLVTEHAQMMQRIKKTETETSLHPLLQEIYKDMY
How it was run: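 Titration series tested in agonist mode on beta-lactamase reporter cells; 18 hrs at 37 C after a 5 hr pre-incubation. Readout: CCF4 fluorescence, 2 hrs RT. Hill equation gives EC50 and maximal response.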

[19] = system: Zika virus NS2B-NS3 protease; assay: Primary screen GU AMC qHTS for Zika virus inhibitors (AID 1347154; active = well fitted curve in the direction sought with a large enough effect; an effect the other way counts as inactive or inconclusive;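 note: 0% = no-inhibitor control and -100% = no-enzyme control; nearly all actives have a fitted effect of over 70% in size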)
How it was run: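 Unlinked Zika NS2B hydrophilic domain–NS3 protease complex at 25 nM in 10 mM Tris-HCl pH 8.0, 0.01% Tween 20, with an AMC peptide substrate. Fluorescence change (340/450 nm) over 15 min at room temperature, normalized to controls, fitted to 4-parameter Hill.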

[20] = Primary qHTS for small molecule stabilizers of the endoplasmic reticulum resident proteome: Secreted ER Calcium Modulated Protein (SERCaMP) assay (AID 1508630; active = well fitted curve in the direction sought with a large enough effect; an effect the other way counts as inactive or inconclusive; note: % is set by controls: 0 for no effect and ±100 for the full control effect)
How it was run: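 The SH-SY5Y reporter protocol was run at 3 concentrations up to 38.3 uM (primary) or 11 concentrations (follow-up): 16 h compound, 100 nM thapsigargin for 4 h, then extracellular luciferase luminescence.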

O=C(O)Cc1c[nH]c2ccccc12
inactive: Potency [1] | Potency [2] | Potency [3] | Potency [4] | outcome [5]

COc1cc2c(cc1Cc1cccc(Cl)c1F)c(=O)c(C(=O)O)cn2[C@H](CO)C(C)C
-96.1% and -86.8%: activity change, negative = inhibition [12]
active: Potency [8] 12600 nM | Potency [10] 60.7 nM | Potency [13] 17.1 nM
inactive: Potency [1] | Potency [2] | Potency [3] | Potency [4] | Potency [6] | outcome [7] | outcome [9] | Potency [11]

CC(C=CC=C(C)C=CC1=C(C)CCCC1(C)C)=CC=CC=C(C)C=CC=C(C)C=CC1=C(C)CCCC1(C)C
inactive: Potency [1] | Potency [2] | Potency [3] | Potency [4] | outcome [6] inactive [at 0.573 µM] | outcome [7] inactive [at 0.573 µM] | outcome [8] inactive [at 0.573 µM] | activity change, negative = cytotoxicity [9] 0.415% [at 0.573 µM] | outcome [11] inactive [at 0.702 µM]
-7.48% [at 0.702 µM]: activity change, negative = inhibition [12]

N[C@@H](Cc1ccc(O)c(O)c1)C(=O)O
inactive: outcome [14] | outcome [15] | outcome [16] | activation [17] 1.53% | Potency [18] | Potency [1] | Potency [2] | Potency [3] | Potency [4] | outcome [6] inactive [at 0.573 µM] | outcome [7] inactive [at 0.573 µM] | activity change, negative = inhibition [8] 3.84% [at 0.573 µM] | outcome [9] inactive [at 0.573 µM] | Potency [11] | outcome [12] inactive [at 0.702 µM]
-25.4%: activity change, negative = inhibition [12]
active: Potency [10] 3830 nM | Potency [13] 429 nM

CC(/C=C/C=C(\C)C(=O)O[C@@H]1O[C@H](CO[C@@H]2O[C@H](CO)[C@@H](O)[C@H](O)[C@H]2O)[C@@H](O)[C@H](O)[C@H]1O)=C\C=C\C=C(C)\C=C\C=C(/C)C(=O)O[C@@H]1O[C@H](CO[C@@H]2O[C@H](CO)[C@@H](O)[C@H](O)[C@H]2O)[C@@H](O)[C@H](O)[C@H]1O
inactive: Potency [1] | Potency [2] | Potency [3] | Potency [4] | Potency [6] | outcome [7] | Potency [8] | outcome [9] | Potency [11]
-12.5%: activity change, negative = inhibition [12]

CC(C)[N+]1(C)[C@@H]2CC[C@H]1CC(OC(=O)C(CO)c1ccccc1)C2 (stereo not given in full)
2.78%: activity change, negative = inhibition [12]
inactive: Potency [1] | Potency [2] | Potency [3] | Potency [4] | Potency [6] | outcome [7] | Potency [8] | outcome [9] | Potency [11]

CN1CCCCC1c1cccnc1 (stereo not given)
inactive: Potency [1] | Potency [2] | Potency [3] | Potency [4] | Potency [19] | Potency [20]

C[Se]CC[C@H](N)C(=O)O
inactive: Potency [1] | Potency [2] | Potency [3] | Potency [4] | Potency [6] | outcome [7] inactive [at 26.4 µM] | Potency [8] | outcome [9] | Potency [11]
